Assay results reported in PubChem BioAssay AID624296 (National Center for Advancing Translational Sciences (NCATS), 2012).
The whole screen tested about 350,000 compounds, of which about 9,900 (2.8%) were called active. About 15% were inconclusive and are not listed. For the sample, actives were picked, then their nearest neighbours and some compounds at random. Values without a mark were called inactive. Calls follow the shape of the dose curve; as a rule, active = well fitted activation curve with a large enough effect; inconclusive = small, poorly fitted or top-dose-only effect; inactive = no such curve, though single readings can be large or run the other way.
Potency is read from the fitted curve at half-maximal effect.

Test: A quantitative high throughput screen for small molecules that induce DNA re-replication in MCF 10a normal breast cells. Also: nearly all actives have a fitted effect of over 50% in size. As to activity, positive = re-replication: % of control where 0% means no effect.
Conditions: MCF 10A DNA re-replication, Hoechst nuclear intensity, 48 h; series mostly up to 46.1 µM; activity, positive = re-replication: at the top concentration
From the text: H Molecular Libraries Probe Production Network [MLPCN]
NIH Chemical Genomics Center [NCGC]
Assay Provider: Melvin DePamphilis, NICHD, NIH
Eukaryotic cells normally restrict genome duplication to once per cell division. When this process is aberrant, DNA re-replication occurs when cells reinitiate DNA replication before the first round of replication is complete. DNA re-replication induces the DNA damage response, arrests cell proliferation, and triggers apoptosis. The cell cycle components cyclin A, Cdt-1, Cdc6 and geminin are critical regulators of this process and their misregulation results in DNA re-replication in normal and cancer cells. To identify compounds that induce re-replication in normal cells, an image-based assay was used to measure DNA content of nuclei, as detected by the fluorescent DNA binding dye, Hoechst. Cell nuclei were imaged by a fluorescence scanning plate imager and compounds that induce DNA re-replication were identified by the increase of nuclei with elevated fluorescence intensity
For screening, 250 cells in 5 uL/well were dispensed into black clear 1536-well plates (Aurora) using a solenoid-based dispenser. Following transfer of 23 nL compound or DMSO vehicle by a pin tool, the plates were incubated 48 hr at 37 C and 5% CO2. After addition of 1 uL/well Hoescht stain, the plates were incubated 40 min at 37 C, 5% CO2 and total intensity of fluorescent objects (nuclei) were enumerated by an Acumen Explorer Ex3 (TTP LabTech) fluorescence scanning plate imager (405 nm excitation, 500-530 nm emission).
Keywords: NIH Roadmap, MLPCN, MLI, MLSMR, qHTS, NCGC, DNA replication, cancer
For O=C(NCCN1CCOCC1)c1ccc2c(c1)ncn2C1CCCC1, the “activity, positive = re-replication” value was -3.91%. For Cc1ccc(C(=O)CSc2ccccc2C(=O)O)cc1, the “activity, positive = re-replication” value was -0.299%. For CC(=O)Nc1ccc(C(=O)NNC(=O)CCCCC(=O)NNC(=O)c2ccc(NC(C)=O)cc2)cc1, the “activity, positive = re-replication” value was 5.58%. In the case of c1ccc(-c2ccc(OCCN3CCOCC3)cc2)cc1, the “activity, positive = re-replication” value is reported as 10.6%. In the case of O=S(=O)(NCc1ccc(Cl)cc1Cl)c1cccs1, the “activity, positive = re-replication” value is reported as -8.83%. For O=c1ccc(S(=O)(=O)N2CCCC2)cn1Cc1nc(-c2ccccc2)no1, the “activity, positive = re-replication” value was 6.01%. In the case of O=C(COc1ccccc1F)Nc1nc(-c2ccccn2)cs1, the “activity, positive = re-replication” value is reported as 18%. For N#Cc1c2c(c(-c3ccccc3)[nH]c1=O)CCCC2, the “activity, positive = re-replication” value was -3.44%. For CC1CCCCN1CC(=O)NCc1ccc2c(c1)OCO2 (centres undefined), the “activity, positive = re-replication” value was -9.34%. For O=C(Nc1ccc2ccccc2c1)Nc1ccc2snnc2c1, the Potency was 5.8 µM (active). With Cc1ccc(S(=O)(=O)N2C[C@@H]3CCCC[C@@H]3[C@@H](C)[C@H]2c2cn(Cc3ccccc3)c3ccc(F)cc23)cc1 the “activity, positive = re-replication” value was 2.93%. In the case of CCOc1cc(NS(=O)(=O)c2ccc(OC)cc2)c(OCC)cc1NC(C)=O, the “activity, positive = re-replication” value is reported as 12.6%. With COc1ccc(/C=C(\C#N)c2c[nH]c3ccccc23)cc1 the Potency was 13 µM (active). With CCOc1ccc(-n2c(SCC(=O)OC)nc3sc4c(c3c2=O)CCN(C)C4)cc1 the “activity, positive = re-replication” value was -8.57%. In the case of CC(C)(O)C(=O)NN(C(=O)c1ccccc1)c1cccc(Br)c1, the “activity, positive = re-replication” value is reported as 0.0132%. For CN1c2ccc([N+](=O)[O-])cc2C(C)(C)C12C=Cc1cc(C(=O)O)ccc1O2 (centres undefined), the “activity, positive = re-replication” value was -11.9%. In the case of CC(C)(C)Cc1nnc(NC(=O)c2cc(-c3ccccc3)nc3ccccc23)s1, the “activity, positive = re-replication” value is reported as 19.2%. For CS(=O)(=O)Nc1ccc(C2=NN(S(C)(=O)=O)C(c3cccs3)C2)cc1 (centres undefined), the “activity, positive = re-replication” value was 1.04%. For O=C(c1cccc(S(=O)(=O)N2CCCCCC2)c1)N1CCN(Cc2ccccc2)CC1, the “activity, positive = re-replication” value was 18.3%. In the case of COc1ccc(N(C(=O)c2snc(C(N)=O)c2N)C(C(=O)NC2CCCC2)c2ccco2)cc1OC (centres undefined), the “activity, positive = re-replication” value is reported as 4.32%. With c1csc(-c2nc(-c3ccncc3)no2)c1 the “activity, positive = re-replication” value was -4.42%. For CC(NC(=O)c1ccccc1)C(=O)Nc1ccccc1 (centres undefined), the “activity, positive = re-replication” value was -2.99%. For CC(NC(=O)COC(=O)c1ccc2ccccc2n1)c1ccccc1 (centres undefined), the “activity, positive = re-replication” value was -2.2%. For O=C(c1cn(-c2ccccc2)nc1-c1cc2ccccc2oc1=O)N1CCOCC1, the “activity, positive = re-replication” value was -18.8%. In the case of CCc1nc(C)cn1S(=O)(=O)c1cc(OC)c(C)cc1C, the “activity, positive = re-replication” value is reported as 1.93%. For O=C(Cn1cc(/C=N/NC(=O)c2cccc(C(F)(F)F)c2)c2ccccc21)Nc1ccc(F)cc1, the Potency was 20.6 µM (active). With O=C1N[C@H](Cc2c[nH]c3ccccc23)COC(=O)[C@H](Cc2ccc(F)cc2)C/C=C\C[C@H]1CC(=O)N(CCO)Cc1ccccc1 the “activity, positive = re-replication” value was 2.57%. With CCC1(C)NC(=O)N(CC(=O)N2CCN(c3cccc(Cl)c3)CC2)C1=O (centres undefined) the “activity, positive = re-replication” value was -4.79%. For O=C(N/N=C\c1cc2c(cc1Cl)OCO2)c1ccc(Br)s1, the Potency was 5.8 µM (active). For Cc1nc2ccccc2c(C(=O)O)c1-c1ccccn1, the “activity, positive = re-replication” value was 0.373%. For O=C(Nc1ccc(Cl)cc1)c1cc2nc(C3CC3)cc(C(F)(F)F)n2n1, the Potency was 16.4 µM (active). With O=C(CC1Nc2ccccc2NC1=O)Nc1ccccc1 (centres undefined) the Potency was 6.51 µM (active). With COc1ccc(CCNc2nc(-c3cccc(NC(C)=O)c3)cs2)cc1OC the “activity, positive = re-replication” value was 28.6%. With Cc1ccc(S(=O)(=O)N2CCC(C(=O)N3CCCCCCC3)CC2)cc1 the “activity, positive = re-replication” value was -11.9%. In the case of COc1ccc(N2CCN(C(CNS(=O)(=O)c3ccc(C)cc3)c3ccccc3)CC2)cc1 (centres undefined), the “activity, positive = re-replication” value is reported as 2.78%. In the case of COc1ccc(CNC(=O)COC(=O)c2ccc(C)c(S(=O)(=O)N3CCOCC3)c2)cc1OC, the “activity, positive = re-replication” value is reported as -1.75%. With O=S(=O)(NCCCCCCNS(=O)(=O)c1c(F)cccc1F)c1ccc2c(c1)OCCO2 the “activity, positive = re-replication” value was 12.4%. In the case of O=C(Nc1nc2ccc([N+](=O)[O-])cc2s1)c1ccc(S(=O)(=O)N2CCCc3ccccc32)cc1, the Potency is reported as 2.59 µM (active). For CCCCNCCS(=O)(=O)NCc1ccccc1, the “activity, positive = re-replication” value was 6.56%. For O=C(Cc1ccc(NC(=O)C2CCCN(C(=O)C3CCCCC3)C2)cc1)Nc1cccc(C(=O)N2CCCCC2)c1 (centres undefined), the “activity, positive = re-replication” value was 12.1%. In the case of CC(=O)Oc1ccc(OC(C)=O)c2c1C1C=CC2CC1, the Potency is reported as 10.3 µM (active). For CCS(=O)(=O)Nc1cccc(-c2cc(-c3ccccc3)c3cc(C)ccc3n2)c1, the Potency was 14.6 µM (active). With CC1(C)CC(=O)C=C(c2ccc3ncccc3c2)C1 the “activity, positive = re-replication” value was 6.67%. With CCC(=O)Nc1ccc(C(=O)Nc2ccc3c(c2)C(=O)N(CC2CCCO2)C3=O)cc1 (centres undefined) the “activity, positive = re-replication” value was 3.25%. For Cc1ccc(SCC(=O)N2CCN(c3ccc(F)cc3)CC2)cc1, the “activity, positive = re-replication” value was -25.2%. With CCOC(=O)/C=c1\s/c(=C\c2ccccc2OC)c(=O)n1CC(=O)N1CCOCC1 the “activity, positive = re-replication” value was 1.44%. With O=C(CN1CCCC1)Nc1sc2c(c1C(=O)Nc1ccccc1)CCCC2 the “activity, positive = re-replication” value was 1.37%. In the case of O=S(=O)(NCC1CCCO1)c1ccc2ccccc2c1 (centres undefined), the Potency is reported as 2.91 µM (active). For CC1C(=O)N(Cc2ccccc2)c2ccccc2N1C(=O)c1ccccc1 (centres undefined), the “activity, positive = re-replication” value was 1.1%.
